For this assay, the target named is F2R. Briefly: pooled miR-30 sensor sort-seq; sequence = guide strand. To be noted: shRNA.
TAATAACTTAAACCTTGCCGTC displayed a sensor-assay potency score (higher = more potent) of -1.01.
TAACACCGTCATCTCGTCCTGT registered a sensor-assay potency score (higher = more potent) of -0.174.
TACACCACAGCCAGAAACCGGT: the sensor-assay potency score (higher = more potent) was -0.606.
AAACACTAGAACTTCTACGCAC: the sensor-assay potency score (higher = more potent) amounted to 0.254.
In turn, TAGTACTAAGTCTTACCTCTTA came in with a sensor-assay potency score (higher = more potent) of -0.241.
TAAACTTTTCTTTTTAACCTCC yielded a sensor-assay potency score (higher = more potent) of 0.474.
Take TTATTGATGGAGACTAATCTGT: the sensor-assay potency score (higher = more potent) is -0.475.
Then ATAGACACATAACAGACCGTGG, with -0.63; and TTCCTGAGAAGAAATGACCGGG, with 0.496.
Turning to TTTCAGGATGAACACAACGATG, the sensor-assay potency score (higher = more potent) was -1.75.
Regarding TAGGATATCACATTCTGCTTTG, the sensor-assay potency score (higher = more potent) was -0.448.

The record behind these values is the OligoGym collection.
Further: reference of the scale not given here.
